Laboratory results: ChEMBL document CHEMBL1961873, “Compounds: GSK PKIS; Assays: Nanosyn kinase panel” (2012)
Values joined by “and” are separate entries in the source; they are usually repeats but may differ in a detail not shown here. Equal entries are not always repeated.

Assays:
[1] = molecular target: T1, Inhibitor of nuclear factor kappa-B kinase subunit epsilon (Homo sapiens) (UniProt Q14164); conditions: at 1 µM;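 further: reported values are averaged percent inhibition figures against human IKKε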
T1 sequence (whole entry): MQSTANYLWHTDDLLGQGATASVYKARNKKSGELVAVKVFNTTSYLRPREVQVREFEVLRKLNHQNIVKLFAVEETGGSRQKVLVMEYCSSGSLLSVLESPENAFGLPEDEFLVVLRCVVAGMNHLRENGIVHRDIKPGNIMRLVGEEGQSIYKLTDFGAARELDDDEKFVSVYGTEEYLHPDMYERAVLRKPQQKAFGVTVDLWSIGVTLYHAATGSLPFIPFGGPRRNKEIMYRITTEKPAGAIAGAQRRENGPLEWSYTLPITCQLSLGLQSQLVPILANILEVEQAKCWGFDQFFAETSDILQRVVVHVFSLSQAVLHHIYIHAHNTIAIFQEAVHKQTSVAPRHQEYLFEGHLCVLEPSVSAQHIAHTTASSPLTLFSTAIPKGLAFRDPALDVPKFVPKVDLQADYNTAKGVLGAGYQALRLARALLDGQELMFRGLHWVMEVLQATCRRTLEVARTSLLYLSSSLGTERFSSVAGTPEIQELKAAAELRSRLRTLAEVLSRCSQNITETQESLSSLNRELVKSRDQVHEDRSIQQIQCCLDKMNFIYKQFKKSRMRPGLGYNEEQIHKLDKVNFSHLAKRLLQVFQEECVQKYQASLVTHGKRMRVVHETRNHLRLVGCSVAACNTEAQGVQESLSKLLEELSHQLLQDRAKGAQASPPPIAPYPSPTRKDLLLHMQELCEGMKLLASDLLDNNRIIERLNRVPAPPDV

[2] = molecular target: T2, Serine/threonine-protein kinase Nek1 (Homo sapiens) (UniProt Q96PY6); conditions: at 0.1 µM
T2 sequence (whole entry): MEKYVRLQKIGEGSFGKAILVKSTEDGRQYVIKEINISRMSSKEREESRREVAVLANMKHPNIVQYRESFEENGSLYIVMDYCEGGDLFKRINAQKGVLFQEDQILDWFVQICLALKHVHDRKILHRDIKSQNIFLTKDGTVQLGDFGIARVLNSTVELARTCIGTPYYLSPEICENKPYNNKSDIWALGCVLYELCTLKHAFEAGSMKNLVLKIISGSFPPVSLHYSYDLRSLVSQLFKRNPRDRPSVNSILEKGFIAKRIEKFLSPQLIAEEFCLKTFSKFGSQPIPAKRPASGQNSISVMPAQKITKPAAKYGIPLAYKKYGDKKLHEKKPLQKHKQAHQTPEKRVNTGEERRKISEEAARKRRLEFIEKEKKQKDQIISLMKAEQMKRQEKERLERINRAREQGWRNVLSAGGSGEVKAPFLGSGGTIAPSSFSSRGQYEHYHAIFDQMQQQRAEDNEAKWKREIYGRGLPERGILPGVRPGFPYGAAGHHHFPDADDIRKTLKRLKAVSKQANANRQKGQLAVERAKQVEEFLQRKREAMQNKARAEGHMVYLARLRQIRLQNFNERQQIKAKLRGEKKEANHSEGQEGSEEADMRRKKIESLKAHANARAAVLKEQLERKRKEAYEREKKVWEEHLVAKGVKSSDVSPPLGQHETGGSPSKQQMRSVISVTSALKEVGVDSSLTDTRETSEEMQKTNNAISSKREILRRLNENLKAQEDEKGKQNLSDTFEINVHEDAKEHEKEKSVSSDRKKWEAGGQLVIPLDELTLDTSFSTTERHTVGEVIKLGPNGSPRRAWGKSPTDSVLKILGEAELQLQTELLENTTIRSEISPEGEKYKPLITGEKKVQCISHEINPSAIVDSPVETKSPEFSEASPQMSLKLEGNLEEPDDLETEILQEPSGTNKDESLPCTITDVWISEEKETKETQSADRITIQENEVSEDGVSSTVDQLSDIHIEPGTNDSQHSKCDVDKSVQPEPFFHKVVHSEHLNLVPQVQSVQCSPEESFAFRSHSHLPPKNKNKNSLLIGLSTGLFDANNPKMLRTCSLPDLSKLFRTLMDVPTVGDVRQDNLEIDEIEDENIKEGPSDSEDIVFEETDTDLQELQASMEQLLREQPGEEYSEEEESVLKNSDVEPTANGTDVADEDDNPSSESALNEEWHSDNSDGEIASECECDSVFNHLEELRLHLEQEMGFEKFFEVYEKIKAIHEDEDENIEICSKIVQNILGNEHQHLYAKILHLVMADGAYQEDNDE

[3] = molecular target: T2, Serine/threonine-protein kinase Nek1 (Homo sapiens); conditions: at 1 µM
[4] = molecular target: T3, Serine/threonine-protein kinase Nek2 (Homo sapiens) (UniProt P51955); conditions: at 0.1 µM
T3 sequence (whole entry): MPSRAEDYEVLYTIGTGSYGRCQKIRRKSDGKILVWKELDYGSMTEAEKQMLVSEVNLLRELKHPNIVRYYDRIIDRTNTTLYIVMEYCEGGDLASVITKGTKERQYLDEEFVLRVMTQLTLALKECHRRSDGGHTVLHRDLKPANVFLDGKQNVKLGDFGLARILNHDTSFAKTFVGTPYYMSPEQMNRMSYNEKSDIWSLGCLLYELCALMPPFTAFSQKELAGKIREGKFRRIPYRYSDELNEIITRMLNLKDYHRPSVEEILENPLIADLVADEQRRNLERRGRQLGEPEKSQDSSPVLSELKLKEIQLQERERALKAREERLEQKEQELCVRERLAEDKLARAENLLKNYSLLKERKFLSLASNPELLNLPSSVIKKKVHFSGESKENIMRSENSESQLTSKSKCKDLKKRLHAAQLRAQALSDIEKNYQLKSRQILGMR

[5] = molecular target: T3, Serine/threonine-protein kinase Nek2 (Homo sapiens); conditions: at 1 µM
[6] = molecular target: Serine/threonine-protein kinase Nek6 (Homo sapiens) (UniProt Q9HC98); conditions: at 0.1 µM
Sequence of Serine/threonine-protein kinase Nek6 (Homo sapiens) (Q9HC98 whole entry): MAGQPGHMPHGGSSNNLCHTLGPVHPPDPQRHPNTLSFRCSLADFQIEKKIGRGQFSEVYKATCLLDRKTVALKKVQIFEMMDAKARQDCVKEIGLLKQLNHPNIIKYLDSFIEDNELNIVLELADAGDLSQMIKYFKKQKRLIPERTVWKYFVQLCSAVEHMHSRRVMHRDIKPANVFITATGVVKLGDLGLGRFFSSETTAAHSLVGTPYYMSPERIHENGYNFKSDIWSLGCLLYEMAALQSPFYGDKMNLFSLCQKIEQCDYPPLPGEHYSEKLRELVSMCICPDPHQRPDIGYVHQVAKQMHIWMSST

[7] = molecular target: Serine/threonine-protein kinase Nek6 (Homo sapiens) (UniProt Q9HC98); conditions: at 1 µM
[8] = molecular target: Serine/threonine-protein kinase Nek7 (Homo sapiens) (UniProt Q8TDX7); conditions: at 0.1 µM
Sequence of Serine/threonine-protein kinase Nek7 (Homo sapiens) (Q8TDX7 whole entry, looked up): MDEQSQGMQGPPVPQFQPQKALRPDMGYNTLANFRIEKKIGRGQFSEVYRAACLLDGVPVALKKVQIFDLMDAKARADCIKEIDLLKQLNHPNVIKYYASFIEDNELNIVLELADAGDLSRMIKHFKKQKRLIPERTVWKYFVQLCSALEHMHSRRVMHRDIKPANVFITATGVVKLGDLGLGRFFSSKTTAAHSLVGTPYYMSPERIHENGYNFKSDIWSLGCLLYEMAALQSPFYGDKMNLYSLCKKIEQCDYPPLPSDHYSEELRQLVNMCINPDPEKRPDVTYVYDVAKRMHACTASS

[9] = molecular target: Serine/threonine-protein kinase Nek7 (Homo sapiens) (UniProt Q8TDX7); conditions: at 1 µM
[10] = molecular target: T4, Serine/threonine-protein kinase Nek9 (Homo sapiens) (UniProt Q8TD19); conditions: at 0.1 µM
T4 sequence (whole entry): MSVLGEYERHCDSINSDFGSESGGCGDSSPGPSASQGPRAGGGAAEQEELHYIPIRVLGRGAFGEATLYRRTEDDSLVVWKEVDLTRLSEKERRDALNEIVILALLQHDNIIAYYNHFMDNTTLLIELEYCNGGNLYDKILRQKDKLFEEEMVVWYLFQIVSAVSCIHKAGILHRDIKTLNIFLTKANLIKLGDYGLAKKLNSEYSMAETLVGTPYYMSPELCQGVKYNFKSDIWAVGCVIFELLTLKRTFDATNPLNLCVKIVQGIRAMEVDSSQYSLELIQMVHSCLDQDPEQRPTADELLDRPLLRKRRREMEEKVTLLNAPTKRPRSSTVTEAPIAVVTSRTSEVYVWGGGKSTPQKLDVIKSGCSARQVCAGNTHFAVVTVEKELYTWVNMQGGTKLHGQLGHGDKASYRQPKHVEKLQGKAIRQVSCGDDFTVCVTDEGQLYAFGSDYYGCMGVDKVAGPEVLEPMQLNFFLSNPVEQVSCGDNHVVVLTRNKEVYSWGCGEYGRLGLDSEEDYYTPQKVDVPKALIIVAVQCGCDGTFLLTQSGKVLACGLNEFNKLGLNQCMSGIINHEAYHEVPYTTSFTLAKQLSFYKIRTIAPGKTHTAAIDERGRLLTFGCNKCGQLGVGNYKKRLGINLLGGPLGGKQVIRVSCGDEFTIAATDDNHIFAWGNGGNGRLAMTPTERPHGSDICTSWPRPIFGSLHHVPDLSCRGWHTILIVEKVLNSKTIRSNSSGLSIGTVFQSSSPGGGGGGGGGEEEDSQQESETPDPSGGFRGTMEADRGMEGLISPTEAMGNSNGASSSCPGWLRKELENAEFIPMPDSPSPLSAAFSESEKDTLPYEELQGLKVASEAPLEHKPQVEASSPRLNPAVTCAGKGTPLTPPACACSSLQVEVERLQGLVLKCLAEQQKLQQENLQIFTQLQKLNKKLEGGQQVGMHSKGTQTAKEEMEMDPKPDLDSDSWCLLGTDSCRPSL

[11] = molecular target: T4, Serine/threonine-protein kinase Nek9 (Homo sapiens); conditions: at 1 µM
[12] = molecular target: Serine/threonine-protein kinase PLK1 (Homo sapiens) (UniProt P53350); conditions: at 0.1 µM
Sequence of Serine/threonine-protein kinase PLK1 (Homo sapiens) (P53350 whole entry): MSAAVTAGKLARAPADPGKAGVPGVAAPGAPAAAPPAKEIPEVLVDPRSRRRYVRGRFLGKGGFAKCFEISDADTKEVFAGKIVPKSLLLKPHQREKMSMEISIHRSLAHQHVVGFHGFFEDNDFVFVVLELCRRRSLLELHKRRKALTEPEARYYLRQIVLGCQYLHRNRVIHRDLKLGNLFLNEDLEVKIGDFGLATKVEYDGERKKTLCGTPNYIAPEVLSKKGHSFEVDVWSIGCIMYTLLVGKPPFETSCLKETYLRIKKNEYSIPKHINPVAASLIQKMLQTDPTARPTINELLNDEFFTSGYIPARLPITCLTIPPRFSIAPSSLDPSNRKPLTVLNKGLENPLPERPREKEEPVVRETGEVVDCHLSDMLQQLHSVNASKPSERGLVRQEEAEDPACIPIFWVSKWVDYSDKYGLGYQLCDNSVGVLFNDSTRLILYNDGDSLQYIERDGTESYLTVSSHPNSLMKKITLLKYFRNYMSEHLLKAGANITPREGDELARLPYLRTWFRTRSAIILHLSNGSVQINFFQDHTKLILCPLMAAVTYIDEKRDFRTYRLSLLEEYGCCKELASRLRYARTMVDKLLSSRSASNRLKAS

[13] = molecular target: Serine/threonine-protein kinase PLK1 (Homo sapiens) (UniProt P53350); conditions: at 1 µM
[14] = molecular target: T5, Dual specificity protein kinase TTK (Homo sapiens) (UniProt P33981); conditions: at 0.1 µM
T5 sequence (whole entry): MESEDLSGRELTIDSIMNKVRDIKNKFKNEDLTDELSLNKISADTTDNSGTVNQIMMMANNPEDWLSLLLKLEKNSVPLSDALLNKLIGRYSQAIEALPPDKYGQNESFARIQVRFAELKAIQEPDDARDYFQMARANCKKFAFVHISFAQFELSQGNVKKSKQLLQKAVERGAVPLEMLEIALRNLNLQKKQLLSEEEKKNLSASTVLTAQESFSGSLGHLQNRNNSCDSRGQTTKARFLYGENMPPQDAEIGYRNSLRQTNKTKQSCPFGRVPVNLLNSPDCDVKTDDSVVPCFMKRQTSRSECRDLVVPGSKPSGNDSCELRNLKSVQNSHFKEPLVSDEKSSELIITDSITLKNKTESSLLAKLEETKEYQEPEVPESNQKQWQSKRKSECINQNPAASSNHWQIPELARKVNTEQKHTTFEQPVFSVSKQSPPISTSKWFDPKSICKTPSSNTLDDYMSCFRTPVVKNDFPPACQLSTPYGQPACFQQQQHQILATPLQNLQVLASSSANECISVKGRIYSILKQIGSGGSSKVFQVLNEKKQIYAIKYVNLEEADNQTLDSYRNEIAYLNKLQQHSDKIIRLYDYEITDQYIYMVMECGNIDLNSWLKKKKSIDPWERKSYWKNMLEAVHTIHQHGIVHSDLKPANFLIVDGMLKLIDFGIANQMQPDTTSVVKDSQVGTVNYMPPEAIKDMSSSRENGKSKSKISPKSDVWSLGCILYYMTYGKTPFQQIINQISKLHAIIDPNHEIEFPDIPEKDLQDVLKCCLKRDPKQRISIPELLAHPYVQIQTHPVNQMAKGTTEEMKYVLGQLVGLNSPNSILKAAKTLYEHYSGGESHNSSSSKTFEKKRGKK

[15] = test system: T6, Receptor-type tyrosine-protein kinase FLT3 (Homo sapiens), P36888 [D835Y]; conditions: at 1 µM
T6 sequence (whole entry): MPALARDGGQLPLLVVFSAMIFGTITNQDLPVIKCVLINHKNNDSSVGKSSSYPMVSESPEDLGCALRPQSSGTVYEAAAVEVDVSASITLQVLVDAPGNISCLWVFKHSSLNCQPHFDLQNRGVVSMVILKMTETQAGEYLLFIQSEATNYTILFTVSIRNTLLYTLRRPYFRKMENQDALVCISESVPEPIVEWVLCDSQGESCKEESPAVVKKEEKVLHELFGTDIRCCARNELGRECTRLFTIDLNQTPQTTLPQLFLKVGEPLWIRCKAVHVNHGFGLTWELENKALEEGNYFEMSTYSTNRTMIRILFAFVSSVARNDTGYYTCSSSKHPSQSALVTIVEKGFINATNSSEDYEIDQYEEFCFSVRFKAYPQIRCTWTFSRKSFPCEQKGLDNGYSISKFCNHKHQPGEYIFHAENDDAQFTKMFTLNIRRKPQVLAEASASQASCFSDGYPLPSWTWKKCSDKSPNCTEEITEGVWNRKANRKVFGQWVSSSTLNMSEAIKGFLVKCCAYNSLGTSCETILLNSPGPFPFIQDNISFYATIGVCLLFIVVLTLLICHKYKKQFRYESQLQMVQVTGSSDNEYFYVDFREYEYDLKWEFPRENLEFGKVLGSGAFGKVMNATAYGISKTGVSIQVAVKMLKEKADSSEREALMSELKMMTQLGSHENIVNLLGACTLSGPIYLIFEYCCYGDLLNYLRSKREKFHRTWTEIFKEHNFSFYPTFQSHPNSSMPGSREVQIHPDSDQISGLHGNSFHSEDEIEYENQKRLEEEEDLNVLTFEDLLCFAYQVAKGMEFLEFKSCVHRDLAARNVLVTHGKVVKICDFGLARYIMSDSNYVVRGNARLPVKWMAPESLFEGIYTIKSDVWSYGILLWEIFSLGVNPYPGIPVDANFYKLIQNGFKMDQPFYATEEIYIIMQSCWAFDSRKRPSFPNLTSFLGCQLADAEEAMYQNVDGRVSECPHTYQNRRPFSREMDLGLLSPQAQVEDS

[16] = molecular target: Vascular endothelial growth factor receptor 3 (Homo sapiens) (UniProt P35916); conditions: at 0.1 µM
Sequence of Vascular endothelial growth factor receptor 3 (Homo sapiens) (P35916 whole entry): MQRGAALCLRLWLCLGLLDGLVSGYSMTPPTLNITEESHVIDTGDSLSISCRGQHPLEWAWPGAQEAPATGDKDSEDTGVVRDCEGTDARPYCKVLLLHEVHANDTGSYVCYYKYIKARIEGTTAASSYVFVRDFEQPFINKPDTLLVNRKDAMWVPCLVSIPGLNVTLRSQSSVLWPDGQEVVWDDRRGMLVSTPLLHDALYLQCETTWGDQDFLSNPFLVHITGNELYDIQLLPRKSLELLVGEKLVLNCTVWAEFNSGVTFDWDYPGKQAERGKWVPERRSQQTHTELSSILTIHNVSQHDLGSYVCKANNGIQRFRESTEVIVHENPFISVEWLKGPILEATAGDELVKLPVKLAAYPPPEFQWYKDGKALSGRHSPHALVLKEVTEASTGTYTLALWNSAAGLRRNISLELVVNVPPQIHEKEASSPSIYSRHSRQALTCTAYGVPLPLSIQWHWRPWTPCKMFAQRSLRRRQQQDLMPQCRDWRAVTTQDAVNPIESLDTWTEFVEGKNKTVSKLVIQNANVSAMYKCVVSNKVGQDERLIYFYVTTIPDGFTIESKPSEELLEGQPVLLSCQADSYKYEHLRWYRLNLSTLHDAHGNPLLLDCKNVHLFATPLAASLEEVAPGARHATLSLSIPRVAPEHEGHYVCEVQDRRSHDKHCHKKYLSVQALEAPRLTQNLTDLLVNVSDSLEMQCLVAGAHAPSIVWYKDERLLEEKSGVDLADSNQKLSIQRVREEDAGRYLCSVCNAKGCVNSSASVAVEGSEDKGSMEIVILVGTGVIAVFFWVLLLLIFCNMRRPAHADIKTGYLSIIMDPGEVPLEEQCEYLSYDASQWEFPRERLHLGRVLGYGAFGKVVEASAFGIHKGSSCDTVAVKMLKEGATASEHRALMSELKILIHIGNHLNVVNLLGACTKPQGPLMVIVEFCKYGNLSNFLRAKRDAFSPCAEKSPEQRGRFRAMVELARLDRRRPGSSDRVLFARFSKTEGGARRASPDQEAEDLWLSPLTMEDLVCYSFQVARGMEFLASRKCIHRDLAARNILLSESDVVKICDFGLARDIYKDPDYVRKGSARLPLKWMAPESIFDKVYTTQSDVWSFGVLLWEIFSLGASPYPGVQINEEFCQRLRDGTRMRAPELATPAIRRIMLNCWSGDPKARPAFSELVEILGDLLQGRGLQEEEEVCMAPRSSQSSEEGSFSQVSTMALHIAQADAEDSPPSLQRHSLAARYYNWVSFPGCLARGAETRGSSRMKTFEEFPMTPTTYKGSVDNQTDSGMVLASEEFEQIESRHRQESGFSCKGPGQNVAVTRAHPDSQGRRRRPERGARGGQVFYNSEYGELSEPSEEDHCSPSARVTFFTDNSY

[17] = molecular target: Vascular endothelial growth factor receptor 3 (Homo sapiens) (UniProt P35916); conditions: at 1 µM
[18] = molecular target: Macrophage colony-stimulating factor 1 receptor (Homo sapiens) (UniProt P07333); conditions: at 0.1 µM
Sequence of Macrophage colony-stimulating factor 1 receptor (Homo sapiens) (P07333 whole entry): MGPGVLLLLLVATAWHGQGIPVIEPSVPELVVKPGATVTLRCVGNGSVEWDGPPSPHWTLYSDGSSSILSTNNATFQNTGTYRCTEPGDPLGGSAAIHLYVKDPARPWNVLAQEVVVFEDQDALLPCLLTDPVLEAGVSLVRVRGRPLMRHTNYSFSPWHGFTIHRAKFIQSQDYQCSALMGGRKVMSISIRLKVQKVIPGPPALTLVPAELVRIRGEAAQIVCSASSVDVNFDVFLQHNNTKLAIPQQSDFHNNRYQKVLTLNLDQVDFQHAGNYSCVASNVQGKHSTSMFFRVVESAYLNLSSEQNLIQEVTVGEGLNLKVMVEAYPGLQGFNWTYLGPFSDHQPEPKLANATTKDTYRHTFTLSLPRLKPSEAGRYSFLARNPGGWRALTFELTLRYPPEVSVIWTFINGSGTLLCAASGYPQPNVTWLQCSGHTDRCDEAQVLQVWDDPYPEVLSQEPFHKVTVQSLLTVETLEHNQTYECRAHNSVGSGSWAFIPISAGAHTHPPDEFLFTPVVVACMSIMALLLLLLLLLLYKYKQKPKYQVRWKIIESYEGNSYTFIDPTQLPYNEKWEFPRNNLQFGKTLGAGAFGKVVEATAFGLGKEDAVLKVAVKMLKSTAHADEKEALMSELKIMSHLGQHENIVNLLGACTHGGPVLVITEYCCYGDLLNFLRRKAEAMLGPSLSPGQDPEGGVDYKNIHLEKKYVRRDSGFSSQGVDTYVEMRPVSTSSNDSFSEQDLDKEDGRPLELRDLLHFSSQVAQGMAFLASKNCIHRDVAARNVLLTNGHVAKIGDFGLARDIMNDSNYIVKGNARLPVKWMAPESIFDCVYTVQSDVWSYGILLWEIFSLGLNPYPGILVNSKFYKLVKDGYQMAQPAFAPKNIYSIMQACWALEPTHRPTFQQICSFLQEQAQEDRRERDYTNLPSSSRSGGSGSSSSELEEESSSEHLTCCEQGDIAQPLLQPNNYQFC

[19] = molecular target: Macrophage colony-stimulating factor 1 receptor (Homo sapiens) (UniProt P07333); conditions: at 1 µM
[20] = molecular target: Tyrosine-protein kinase Fyn (Homo sapiens) (UniProt P06241); conditions: at 0.1 µM
Sequence of Tyrosine-protein kinase Fyn (Homo sapiens) (P06241 2-537 limits assumed): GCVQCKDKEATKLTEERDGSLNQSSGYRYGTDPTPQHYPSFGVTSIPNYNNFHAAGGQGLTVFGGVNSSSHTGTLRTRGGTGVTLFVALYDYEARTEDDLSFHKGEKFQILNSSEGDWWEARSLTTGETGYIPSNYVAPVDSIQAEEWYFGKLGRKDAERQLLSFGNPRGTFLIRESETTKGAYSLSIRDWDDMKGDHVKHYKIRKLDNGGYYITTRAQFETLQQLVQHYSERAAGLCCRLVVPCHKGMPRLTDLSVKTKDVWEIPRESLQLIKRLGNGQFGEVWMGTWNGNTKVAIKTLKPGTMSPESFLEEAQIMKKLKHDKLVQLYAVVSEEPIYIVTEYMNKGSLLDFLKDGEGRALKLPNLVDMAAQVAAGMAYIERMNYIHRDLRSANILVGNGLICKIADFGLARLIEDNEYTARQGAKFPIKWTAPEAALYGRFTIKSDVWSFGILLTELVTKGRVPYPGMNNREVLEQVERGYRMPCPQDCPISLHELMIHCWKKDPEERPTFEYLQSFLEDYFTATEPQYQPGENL

Nc1ncnc2occ(-c3ccc(NC(=O)Nc4cc(C(F)(F)F)ccc4F)cc3)c12 was tested, and the inhibition [1] was 11.5% and 1.35%, the inhibition [2] was 4.57% and -0.38% and the inhibition [3] was 34.7% and 18.1%. The inhibition [4] was 1.72% and -2.9%, the inhibition [5] was -2.44% and -3.79% and the inhibition [6] was 2.68% and -0.01%. The inhibition [7] was -0.68% and -1.16%, the inhibition [8] was 2.87% and -5.06% and the inhibition [9] was -8.19% and -5.1%. The inhibition [10] was 5.05% and 5.01%, the inhibition [11] was 4.68% and 3.35% and the inhibition [12] was 2.14% and -0.72%. For the same compound, the inhibition [13] was 1.27% and 0.12%, the inhibition [14] was 1.69% and 5.46% and the inhibition [15] was 35.4% and 26.1%. For the same compound, the inhibition [16] was 44.8% and 23.6%, the inhibition [17] was 97.2% and 75.5% and the inhibition [18] was 91.2% and 83.5%. The inhibition [19] was 96.1% and 81.2% and the inhibition [20] was 2.34% and 3.05%.
